Reference: the supplement of paper PMC10338343
± gives the standard deviation.

Test system: MILI (PIWIL2) piRISC loaded with piRNA #1 (26 nt)
Experiment: pre-steady-state target cleavage rate (min^-1); guide: piRNA #1 5'p-UGAGGUAGUAGGUUGUAUAGUAUCCA; MIWI and MILI are mouse PIWI proteins and EfPiwi is from a freshwater sponge; tags in brackets are library labels; higher = faster piRNA-guided slicing of the target
Details: auxiliary factor: 500 nM mouse GTSF1
Method in brief: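 Active affinity-purified piRISC (1 nM) loaded with one synthetic guide was mixed with a transcribed, DNA-blocked target RNA library (0.1 nM), with or without 500 nM GTSF1 partner protein, in HEPES–potassium acetate buffer at 33 °C for 0–8 or 0–960 min. Uncleaved targets were sequenced, normalised to depth and to weakly complementary targets, and pooled across three trials, with k3 capped at 0.0001 min^-1. The pre-steady-state cleavage rate was determined with a burst-and-steady-state fit.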

Sequence	pre-steady-state target cleavage rate
GGAGACCUAUGAUGACAACCUACUACCUCA	0.00556 ± 0.0019
GGAGACCUAUGAUAACAACCUACUACCUUCA	0.00428 ± 0.0025
GGAGACCUAUGAUAACAAGCUACAACCUCA	0.0095 ± 0.0029
GGAGACCUAUGAUAUGAACCUACUACGUGA	< 0.0001
GGAGACCUUACUAAACAACCAACUACCUCA	0.00386 ± 0.0036
GGAGACCUAUGAUAUGUACCAACUAGCUCA	< 0.0001
GGAGACCAUACUAUACAUGCUACUACCUCA	0.0704 ± 0.01
GGAGACCUAUGAUUACAACCUACAUCCUCA	0.00278 ± 0.0025
GGAGAGGAUUCUAUACAACCUACAACCUCA	0.0904 ± 0.012
GGAGAGGAUAGAUUACAACCUACUACCUCA	0.0529 ± 0.0086
GGAGACCUAUGAUAUGAACGCUACUACCUCA	< 0.0001
GGAGACCUAUCUAUACAACGUACUACCUCA	0.0127 ± 0.0028
GGAGACCUAUGAUUACAACCUACUGACCUCA	0.00605 ± 0.0028
GGAGACCUAUGAAUACAUCCUACUACCUGA	0.00353 ± 0.002
GGAGACCUAUGUAUAGAACGUACUACCUCA	0.00362 ± 0.0018
GGAGACCUAUGUAUACAACCUACUACGUGA	0.0238 ± 0.0053
GGAGACCUAUGAUAUGUACCUACUACCUGCA	< 0.0001
GGAGACCUUACUAUACAACGAACUACCUCA	0.00385 ± 0.0021
GGAGACCUAUGUUUACAUCCUACUACCUCA	0.0197 ± 0.0031
GGAGACCUAUGUAUACAACCUUCUACCUCA	0.00351 ± 0.0017

Sequence	pre-steady-state target cleavage rate
GGAGACCUAUGAAUACUACCUACUUCCUCA	0.0037 ± 0.0024
GGAGACCAUACUAAACAACCUACUACGUCA	0.0881 ± 0.014
GGAGACCAUACUAUUCAUCCUACUACCUCA	0.271 ± 0.019
GGAGACCUUACUAUACAUGCUACUACCUCA	0.111 ± 0.0086
GGAGACCUUACUAUACAUCCUACUACGUCA	0.141 ± 0.022
GGAGACCUAUGUAAACAACCUUCUACCUCA	0.00363 ± 0.0033
GGAGACCUUAGUAUACAACCAACUACCUCA	0.00446 ± 0.0029
GGAGACCUAUGAAUACAACCUACUUACCUCA	0.00968 ± 0.0023
GGAGAGGAUACAAUACAACCUUCUACCUCA	0.0148 ± 0.003
GGAGACCUAUGAUAACAACCUACGUACCUCA	0.00286 ± 0.0027
GGAGACCUAUCUAUACAAGCUACUAGCUCA	0.0812 ± 0.018
GGAGACCUAAGUAUACAACCUACUACCUGA	0.0424 ± 0.0093
GGAGACCUAUGUAUAGAACCUACUACCUCA	0.0559 ± 0.0092
GGAGACCUAUCUAAACAACCUUCUACCUCA	0.00634 ± 0.0024
GGAGACCUAUGAUUACAACCUACUACUCUCA	0.00541 ± 0.0034
GGAGACCUAUCUAUACAACCUACUAGCUCA	0.0827 ± 0.014
GGAGACCUAUGUUUACAACCUACUAGCUCA	0.00692 ± 0.0034
GGAGACCUAUGAUAUGUACCUACUACCCA	< 0.0001
GGAGACCUAUGUUUUCAACCUACUACCUCA	0.00894 ± 0.0025
GGAGACCUAUGUAAUCAACCUACUACCUCA	0.00445 ± 0.003
